# Assay outcomes deposited in PubChem by National Center for Advancing Translational Sciences (NCATS).
# Rows were chosen to be rich in hits. Some 2.4% of all compounds tested hit in one or more screens of this group.
# GLS inh: inhibitors of human glutaminase (GLS) | O94925 | GLS enzymatic activity, qHTS titration | Potency, µM (highest dose often 45.5 µM), without a hit: top-dose activity change, negative = inhibition, most hits filed as inhibitors | 410,000 tested, 0.21% active | AID 624170; also: % is scaled to controls: 0 for no effect and ±100 for the full control effect
#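 Assay buffer: 45 mM KH2PO4 pH 8.2, 0.02% Tween-20. hKGA acts on L-glutamine (1 mM solution added); product glutamate is reported by an oxidase/peroxidase Amplex Red coupling, with fluorescence taken at baseline and 30 min.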
# POLK inh: blocks human DNA polymerase kappa activity. AID 588579. purified Pol kappa, fluorescent DNA synthesis assay, 10 min. 400,000 tested, 0.53% active. Q9UBT6. Potency, µM (series often up to 107 µM), without a hit: top-dose activity, negative = inhibition, actives largely listed as inhibitors; also: % is scaled to controls: 0 for no effect and ±100 for the full control effect
#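 Readout: fluorescence, taken kinetically at 0 and 10 min. Conditions: 10 nM Pol kappa, 15 min RT compound preincubation, 50 nM substrate final. Controls: enzyme-free buffer wells.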
# KAT2A inh: inhibitors of human GCN5L2 histone acetyltransferase. Q92830. GCN5L2 HAT assay, ThioGlo1 CoA-SH fluorescence. Potency, µM (top dose mostly 58.9 µM), for inactives: at the highest dose activity change, negative = inhibition, most hits filed as inhibitors. 390,000 tested, 0.21% active; also: % is scaled to controls: 0 for no effect and ±100 for the full control effect
#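 Fluorescence readout, Ex340nm/Em540nm: ThioGlo1 (50uM final) reacts with free CoA thiol released as 20nM GCN5L2 acetylates H3(1-25) peptide (75uM) using acetyl-CoA (70uM). Compound and enzyme sat 15 min beforehand; 20 min room-temperature reaction.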
# Pol iota inh: inhibitors of human DNA polymerase iota; Q9UNA4; Pol iota fluorescent replication assay, 10 min; Potency, µM (series often up to 115 µM), for the others: at the highest dose activity, negative = inhibition, usual class: inhibitors; 390,000 tested, 1% active
# Target sequence (Q9UNA4 whole entry, looked up): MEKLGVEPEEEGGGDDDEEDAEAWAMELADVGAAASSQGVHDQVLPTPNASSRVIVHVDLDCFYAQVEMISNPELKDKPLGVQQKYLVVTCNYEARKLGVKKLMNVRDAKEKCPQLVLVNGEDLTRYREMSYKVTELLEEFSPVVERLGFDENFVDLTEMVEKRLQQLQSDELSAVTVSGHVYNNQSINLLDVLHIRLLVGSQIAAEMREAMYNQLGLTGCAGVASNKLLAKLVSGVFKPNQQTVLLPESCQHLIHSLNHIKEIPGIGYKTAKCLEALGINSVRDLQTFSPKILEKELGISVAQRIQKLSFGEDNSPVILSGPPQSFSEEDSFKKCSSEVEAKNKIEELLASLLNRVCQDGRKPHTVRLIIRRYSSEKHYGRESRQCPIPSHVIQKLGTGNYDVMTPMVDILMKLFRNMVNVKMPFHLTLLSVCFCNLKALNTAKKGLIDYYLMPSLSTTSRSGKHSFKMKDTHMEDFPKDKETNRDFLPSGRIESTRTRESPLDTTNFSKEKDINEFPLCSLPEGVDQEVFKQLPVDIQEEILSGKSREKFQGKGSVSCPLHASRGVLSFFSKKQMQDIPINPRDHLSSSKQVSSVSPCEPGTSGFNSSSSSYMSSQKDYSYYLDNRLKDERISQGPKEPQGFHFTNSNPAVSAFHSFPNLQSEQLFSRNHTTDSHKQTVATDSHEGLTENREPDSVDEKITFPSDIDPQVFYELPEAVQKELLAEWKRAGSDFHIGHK
#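 Fluorescent replication assay read twice, at 0 min and 10 min after adding 50 nM (final) substrate. Enzyme (10 nM) and compounds were first incubated 15 min at room temperature; enzyme-free buffer wells were negative controls.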
# POLB inh: blocks human DNA polymerase beta activity | Pol beta primer extension/strand displacement, fluorescence kinetic | Potency, µM (series often up to 114 µM), for the others: top-dose activity change, negative = inhibition, usual class: inhibitors | 340,000 tested, 1.3% active; also: % is scaled to controls: 0 for no effect and ±100 for the full control effect
#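 Pol beta (10 nM) was preincubated with compound for 15 min at room temperature. The reaction was then started with 50 nM substrate and read immediately and after a further 10 min at room temperature.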
# POLH inh: DNA polymerase eta (human) inhibition; Q9Y253; recombinant Pol eta, fluorescent DNA replication assay; Potency, µM (titrated, usually from 114 µM), without a hit: at the highest dose activity change, negative = inhibition, usual class: inhibitors; 390,000 tested, 1.2% active; also: % is scaled to controls: 0 for no effect and ±100 for the full control effect
#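 Fluorescent replication assay: 50 nM final substrate added after a 15 min room-temperature compound preincubation with 10 nM enzyme. Signal taken at 0 min and again at 10 min.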
# Starred values were filed as active, the others as inactive; ? = inconclusive; / = no result given; [ ] = remark or other dose. Calls follow the shape of the dose curve; as a rule, active = well fitted inhibition curve with a large enough effect; inconclusive = small, poorly fitted or top-dose-only effect, or another doubt; inactive = no such curve, though single readings can be large or run the other way. Potency is read from the fitted curve at half-maximal effect.
SMILES,GLS inh,POLK inh,KAT2A inh,Pol iota inh,POLB inh,POLH inh
O=C(O)C1(C(=O)O)CCC1,1%,-18%,-20%,-3%,/,-2%
O=C(O)c1ccc2ncsc2c1,?,-14%,-15%,4µM*,8%,-20%
CC(C)C[C@@H](CNCC(=O)[C@H](Cc1c[nH]c2ccccc12)NC(=O)c1[nH]cnc1C(=O)N[C@@H](C)CN)NC(=O)c1nc[nH]c1C(=O)N[C@@H](CC(=O)O)C(=O)O,10µM*,-14%,/,?,/,-15%
CCc1ccc(N=C2NC(=O)CC(C(=O)Nc3ccc(OC)cc3)S2)cc1 (stereo not given),2%,-17%,-10%,-8%,18µM*,?
O=C(CN1CCOCC1)Nc1ccccc1C(=O)O,-16%,-7%,-1%,79µM*,1%,-4%
COc1ccc(-c2noc(CNC(=O)c3ccccc3Br)n2)cc1,-12%,-21%,-9%,27%,3%,-13%
Cc1cc(C)cc(NC(=O)Cn2c(-c3cncs3)nc3ccccc32)c1,-7%,-14%,-4%,89µM*,?,/
CCC(=O)N1CCc2cc(S(=O)(=O)NC(C(=O)NCCc3ccccc3)C(C)C)ccc21 (stereo not given),7%,-18%,-4%,-14%,?,-9%
CCn1c2ccccc2c2nnc(SCc3ccccc3)nc21,6%,-5%,-1%,?,?,-16%
Cc1ccccc1-n1nc2c(c1NC(=O)c1c(-c3ccccc3Cl)noc1C)CSC2,21%,-15%,-2%,79µM*,25%,10%
Cc1nnc(N/N=C/c2cccc(OCc3ccc(Cl)c(Cl)c3)c2)n1N,3%,-6%,-3%,6.3µM*,-8%,?
CCCN1CNc2c(c(=O)[nH]c(=S)n2CCC(C)C)C1,/,-5%,/,-1%,/,/
CC(C)c1ccc(NC(=O)c2cc3c(=O)oc4ccccc4c3s2)cc1,5%,-2%,-1%,14%,26%,-18%
COc1ccc(/C=C/c2ccc3ccccc3n2)cc1OC,/,-37%,/,-13%,/,/
Cc1ccc2nc(CSc3nnc(Nc4ccccc4F)s3)cc(=O)n2c1,25%,-12%,3%,?,22µM*,-31%
O=C(COC(=O)c1ccc([N+](=O)[O-])s1)NNC(=O)c1ccccc1,15%,-19%,-4%,?,/,?
O=C1C2=C(C(=O)c3ccccc31)C1O[C@](c3ccsc3)(Cc3c1ccc1ccccc31)O2,/,/,?,/,3.2µM*,/
COc1cc2cc(Oc3ccc4ccc(=O)oc4c3)c(=O)oc2cc1O[C@@H]1O[C@H](CO)[C@@H](O)[C@H](O)[C@H]1O,18µM*,45µM*,-25%,50µM*,/,8.9µM*
CC(=O)c1cccc(S(=O)(=O)N2CCC(C(=O)OC3CCOC3=O)CC2)c1 (stereo not given),-5%,-23%,-1%,?,/,45µM*
O=C(N/N=C/c1ccc([N+](=O)[O-])cc1)c1cc(-c2ccc3c(c2)OCO3)n[nH]1,0%,-1%,-28%,48%,2%,-17%
CCOc1cccc(/C=N/NC(=O)CC2C(=O)NN=C2C)c1O (stereo not given),5.6µM*,-2%,-12%,39%,-6%,-22%
CCN(CC)C(=O)CSC1=Nc2ccccc2C2=NC(c3ccccc3)C(=O)N12 (stereo not given),13µM*,-16%,0%,?,?,-2%
O=C(COc1ccccc1F)Nc1ccccc1C(=O)OCc1cc(=O)n2nc(C3CC3)sc2n1,2%,-8%[60.1 µM],33%,22%,-10%,-21%
Cc1ccccc1C(=O)OCc1cc(=O)n2nc(C3CCCCC3)sc2n1,0%,-4%,-6%,28%,3%,-16%
O=[N+]([O-])c1ccc2c(c1)C=C/C2=C\c1ccccc1,/,-3%,/,12%,/,/
SMILES,GLS inh,POLK inh,KAT2A inh,Pol iota inh,POLB inh,POLH inh
COc1ccc(-n2c(Cc3cccn3C)nnc2SCC(=O)NCc2ccco2)cc1,3%,?,3%,?,40µM*,-7%
CCCCCCCCCCCCN1[C@@H](CC(=O)O)c2cc(C(F)(F)F)ccc2S1(=O)=O,9%,?,/,?,/,45µM*
O=C(N/N=C/c1ccncc1)c1cc(-c2ccc(Br)s2)[nH]n1,3%,-21%,-18%,?,22µM*,79µM*
CCN(CC)C(=O)C1=C(C)NC(=O)NC1c1c(F)cccc1Cl (stereo not given),3%,-15%,3%,12%,89µM*,6%
CN(C)/[N+]([O-])=N/Oc1cc(O/[N+]([O-])=N/N2CCCC2CO)c([N+](=O)[O-])cc1[N+](=O)[O-] (stereo not given),/,-12%,/,-5%,/,/
COc1ccc(C(=C2C(=O)Nc3ccccc32)c2ccc(OC)cc2)cc1,/,-2%[60.1 µM],-21%,/,/,/
Cc1c2c(c(O)c3c(O)cccc13)C(=O)O[C@H]2C1C(N(C)C)C(O)=C(C(N)=O)C(=O)[C@H]1O (stereo not given in full),/,0.47µM*,3.2µM*,/,/,/
CC(=O)c1cccc(NC(=O)CSc2nc(C3CC3)nc3ccccc23)c1,9%,-35%,-5%,25µM*,?,-18%
Cc1ccc(NC(=O)CN2C(=O)CCc3ccccc32)cc1C,-13%,-39%,-19%,?,22µM*,0%
CN(C1=C(NC(=O)c2ccccc2)C(=O)c2ccccc2C1=O)C1CCS(=O)(=O)C1 (stereo not given),-2%,6%[60.1 µM],1%,7.9µM*,?,79µM*
CCC(=O)N1c2ccccc2CC1C(=O)NCCN1CCN(c2cccc(C(F)(F)F)c2)CC1 (stereo not given),-1%,-4%[60.1 µM],7%,31%,25%,-16%
O=C(c1cccc(Cl)c1Cl)N(Cc1ccco1)Cc1cccs1,/,-2%,/,-2%,/,/
O=C(Nc1ccc(NC(=S)NC(=O)c2cccs2)cc1)c1ccco1,-7%,?,0%,35µM*,?,79µM*
Cc1cnc(C(=O)OCC(=O)c2csc(N3CCCCC3)n2)cn1,-13%,-24%,-18%,?,45µM*,25µM*
CCOc1ccc(N2CSC3=C(C#N)C(c4ccco4)CC(=O)N3C2)cc1 (stereo not given),0%,0%,?,13%,25µM*,1%
O=C(N/N=C/c1ccncc1)c1ccc(NC(=O)c2ccc(Cl)cc2)cc1,-4%,-3%,-9%,-28%,-34%,-20%
Cc1cc(C)cc(OCC(=O)NCc2nc(-c3ccccc3)no2)c1,-18%,-10%,-10%,89µM*,-29%,-8%
Cc1nn(-c2ccccc2)c2sc(-c3nnc(SCC(=O)O)o3)cc12,8%,-6%[60.1 µM],-2%,-16%,-11%,89µM*
CCN(C)c1ccc(/C=C/c2ccnc3ccccc23)cc1,/,-2%,/,?,/,/
C=CS(=O)(=O)c1ccc(Oc2ccc(S(=O)(=O)C=C)cc2)cc1,20%,-3%,-3%,10µM*,16%,?
CC(/C=C1\SC(=S)N(C(C(=O)O)c2ccccc2)C1=O)=C\c1ccccc1 (stereo not given),26%,?,?,?,18%,89µM*
